Target: PRR3
Assay: pooled miR-30 sensor sort-seq; sequence = guide strand
Conditions: shRNA
Also: reference of the scale not given here.

Question: For TTCTTGATAAGAGACCAGCTTT, which sensor-assay potency score (higher = more potent) is on record?
Answer: Its sensor-assay potency score (higher = more potent) is -0.745.

Question: TCGAGGGTTTCTCTGTTCCTTG was tested. Which sensor-assay potency score (higher = more potent) did it give?
Answer: The sensor-assay potency score (higher = more potent) was -0.785.

Question: With TCCTTGTGAAAGCTTCCCCTGG as the sequence, how does the sensor-assay potency score (higher = more potent) read?
Answer: The sensor-assay potency score (higher = more potent) was -1.31.

Question: Which sensor-assay potency score (higher = more potent) does the source give for TTTGTCTTCCATAACCTGGGGG here?
Answer: The sensor-assay potency score (higher = more potent) was 0.295.

Question: With TTTTTGGCAAAATGTCGGCAGA as the sequence, how does the sensor-assay potency score (higher = more potent) read?
Answer: Its sensor-assay potency score (higher = more potent) is -1.27.

Question: TAACTCTGCACCAGTCACCCAA was tested. Which sensor-assay potency score (higher = more potent) did it give?
Answer: The sensor-assay potency score (higher = more potent) was -0.887.

Question: Which sensor-assay potency score (higher = more potent) does the source give for TTGATAAGAGACCAGCTTTTGA here?
Answer: The sensor-assay potency score (higher = more potent) was -1.38.

Question: For TCTGCATTGACTCCCCACCAAC, which sensor-assay potency score (higher = more potent) is on record?
Answer: The sensor-assay potency score (higher = more potent) was -1.61.

Question: How did the sensor-assay potency score (higher = more potent) turn out when TTGTCTTCCATAACCTGGGGGT was run?
Answer: The sensor-assay potency score (higher = more potent) was -0.114.

Question: For TAGGAAGTAACTCTGCACCAGT, which sensor-assay potency score (higher = more potent) is on record?
Answer: Its sensor-assay potency score (higher = more potent) is -0.0951.

Question: Which sensor-assay potency score (higher = more potent) does the source give for TGATCCTGGAGGACCTCTGTGA here?
Answer: The sensor-assay potency score (higher = more potent) was -0.51.

Question: How did the sensor-assay potency score (higher = more potent) turn out when TCAGTGGTCCCCTTGATCCTGG was run?
Answer: The sensor-assay potency score (higher = more potent) was -0.862.

Target: PRR5
Assay: as above
Conditions: shRNA

Question: TCTAGCTTCACACTGAGGGTGA was tested. Which sensor-assay potency score (higher = more potent) did it give?
Answer: The sensor-assay potency score (higher = more potent) was 0.389.

Question: TTCAGAATCCGAGTCCACGGAC was tested. Which sensor-assay potency score (higher = more potent) did it give?
Answer: Its sensor-assay potency score (higher = more potent) is -1.2.

Question: TGGTCCACCAGGTTCTCCGGGC was tested. Which sensor-assay potency score (higher = more potent) did it give?
Answer: Its sensor-assay potency score (higher = more potent) is -0.928.

Question: For TCACTGAAGAAGAAGTCCCAGG, which sensor-assay potency score (higher = more potent) is on record?
Answer: Its sensor-assay potency score (higher = more potent) is -0.956.

Question: Which sensor-assay potency score (higher = more potent) does the source give for TAGTCCTCAGTCACGCCCCTGG here?
Answer: The sensor-assay potency score (higher = more potent) was -0.743.

Question: Which sensor-assay potency score (higher = more potent) does the source give for TGTTGTAGCTCTTGGAGCGCAC here?
Answer: The sensor-assay potency score (higher = more potent) was -0.639.

Question: How did the sensor-assay potency score (higher = more potent) turn out when TAGCTTCACACTGAGGGTGATG was run?
Answer: The sensor-assay potency score (higher = more potent) was -1.08.

Question: For TTCTGTCCCTCATAGAAGCGAA, which sensor-assay potency score (higher = more potent) is on record?
Answer: The sensor-assay potency score (higher = more potent) was -1.06.

Question: How did the sensor-assay potency score (higher = more potent) turn out when ATCCTCTAGCTTCACACTGAGG was run?
Answer: The sensor-assay potency score (higher = more potent) was -1.85.

Question: Which sensor-assay potency score (higher = more potent) does the source give for TCGTGGGGTACAGTCTGCTGGG here?
Answer: Its sensor-assay potency score (higher = more potent) is -0.767.

Question: How did the sensor-assay potency score (higher = more potent) turn out when ATCTCCGACACAGAGTGCCTGC was run?
Answer: The sensor-assay potency score (higher = more potent) was -0.984.

Question: TTGTGGATGCTGTTCCAGGTGG was tested. Which sensor-assay potency score (higher = more potent) did it give?
Answer: The sensor-assay potency score (higher = more potent) was -1.05.

Target: PRRX2
Assay: as above
Conditions: shRNA

Question: How did the sensor-assay potency score (higher = more potent) turn out when TTGAGCAGCGAGGCAGAGCGGC was run?
Answer: Its sensor-assay potency score (higher = more potent) is -1.11.

Question: Which sensor-assay potency score (higher = more potent) does the source give for TTGGCCTTGAGACGGAGGCTGG here?
Answer: Its sensor-assay potency score (higher = more potent) is -0.803.

Question: With TAGGACTTGAGCAGCGAGGCAG as the sequence, how does the sensor-assay potency score (higher = more potent) read?
Answer: Its sensor-assay potency score (higher = more potent) is -0.751.

Question: With TTCCTGCGGAACTTGGCGCGGC as the sequence, how does the sensor-assay potency score (higher = more potent) read?
Answer: The sensor-assay potency score (higher = more potent) was -0.664.

Question: TAGGGGGACGAGGCTGTCCAGG was tested. Which sensor-assay potency score (higher = more potent) did it give?
Answer: Its sensor-assay potency score (higher = more potent) is -1.31.

Question: For TTTTCTATTGCTGTCCACCCAG, which sensor-assay potency score (higher = more potent) is on record?
Answer: Its sensor-assay potency score (higher = more potent) is -0.328.

Question: With TAGGGTGGCACTGTGCTGTAGG as the sequence, how does the sensor-assay potency score (higher = more potent) read?
Answer: The sensor-assay potency score (higher = more potent) was 0.726.

Question: TCGCTGAGGTTGACGCGCCGGG was tested. Which sensor-assay potency score (higher = more potent) did it give?
Answer: The sensor-assay potency score (higher = more potent) was -1.

Question: With ATAATCTGGACTCAGGGCGGTG as the sequence, how does the sensor-assay potency score (higher = more potent) read?
Answer: Its sensor-assay potency score (higher = more potent) is -1.16.

Question: TTGGTTTTAATACACAAACTAA was tested. Which sensor-assay potency score (higher = more potent) did it give?
Answer: Its sensor-assay potency score (higher = more potent) is -1.05.

Question: TTCTTCTTCCGCTTGGCGGCGC was tested. Which sensor-assay potency score (higher = more potent) did it give?
Answer: Its sensor-assay potency score (higher = more potent) is -0.268.

Question: Which sensor-assay potency score (higher = more potent) does the source give for TTTCTATTGCTGTCCACCCAGG here?
Answer: The sensor-assay potency score (higher = more potent) was -1.08.

Source: the OligoGym collection
